# Experimental data as given in PMC11062922 (Nature Chemical Biology, 2023).
# Read-outs that look alike come from different tables or passages of the source.
# Legend:
# RET = conditions: read-out: apparent Kd, n = 1
# RPS6KA4 = conditions: read-out: apparent Kd, n = 1
# [1] = compound concentrations:100 nM and 1000 nM (sheet 'Lestaurtinib' of Supplementary Table 1),run:Lestaurtinib_02438_R1,Plate:MR008
# [2] = compound concentrations:100 nM and 1000 nM (sheet 'Lestaurtinib' of Supplementary Table 1),run:Lestaurtinib_02438_R3,Plate:MR008
# [3] = compound concentrations:100 nM and 1000 nM (sheet 'Lestaurtinib' of Supplementary Table 1),run:Lestaurtinib_02443_R1,Plate:MR009
# [4] = compound concentrations:100 nM and 1000 nM (sheet 'Lestaurtinib' of Supplementary Table 1),run:Lestaurtinib_02473_R3,Plate:MR010
# [5] = compound concentrations:100 nM and 1000 nM (sheet 'Lestaurtinib' of Supplementary Table 1),run:Lestaurtinib_02482_R3,Plate:MR011
# [6] = compound concentrations:100 nM and 1000 nM (sheet 'Lestaurtinib' of Supplementary Table 1),run:Lestaurtinib_02487_R2,Plate:MR012
# [7] = compound concentrations:100 nM and 1000 nM (sheet 'Lestaurtinib' of Supplementary Table 1),run:Lestaurtinib_02487_R3,Plate:MR012
# [8] = compound concentrations:100 nM and 1000 nM (sheet 'Lestaurtinib' of Supplementary Table 1),run:Lestaurtinib_02496_R1,Plate:MR013
# [9] = compound concentrations:100 nM and 1000 nM (sheet 'Lestaurtinib' of Supplementary Table 1),run:Lestaurtinib_02566_R1,Plate:MR014
# [10] = compound concentrations:100 nM and 1000 nM (sheet 'Lestaurtinib' of Supplementary Table 1),run:Lestaurtinib_02577_R1,Plate:MR016
# [11] = compound concentrations:100 nM and 1000 nM (sheet 'Lestaurtinib' of Supplementary Table 1),run:Lestaurtinib_02584_R3,Plate:MR017
# [12] = compound concentrations:100 nM and 1000 nM (sheet 'Lestaurtinib' of Supplementary Table 1),run:Lestaurtinib_02601_R2,Plate:MR018
substance,measurement,setting,value
Lestaurtinib,potency estimated from few doses,"RET; compound concentrations:100 nM and 1000 nM (sheet 'Lestaurtinib' of Supplementary Table 1),run:Lestaurtinib_02437_R2,Plate:MR007",146 nM
same,potency estimated from few doses,"RET; compound concentrations:100 nM and 1000 nM (sheet 'Lestaurtinib' of Supplementary Table 1),run:Lestaurtinib_02437_R3,Plate:MR007",23.5 nM
same,potency estimated from few doses,RET; [1],279 nM
same,potency estimated from few doses,"RET; compound concentrations:100 nM and 1000 nM (sheet 'Lestaurtinib' of Supplementary Table 1),run:Lestaurtinib_02438_R2,Plate:MR008",286 nM
same,potency estimated from few doses,RET; [2],304 nM
same,potency estimated from few doses,RET; [3],248 nM
same,potency estimated from few doses,"RET; compound concentrations:100 nM and 1000 nM (sheet 'Lestaurtinib' of Supplementary Table 1),run:Lestaurtinib_02443_R3,Plate:MR009",140 nM
same,potency estimated from few doses,"RET; compound concentrations:100 nM and 1000 nM (sheet 'Lestaurtinib' of Supplementary Table 1),run:Lestaurtinib_02473_R2,Plate:MR010",244 nM
same,potency estimated from few doses,RET; [4],60 nM
same,potency estimated from few doses,"RET; compound concentrations:100 nM and 1000 nM (sheet 'Lestaurtinib' of Supplementary Table 1),run:Lestaurtinib_02482_R1,Plate:MR011",239 nM
same,potency estimated from few doses,RET; [5],209 nM
same,potency estimated from few doses,RET; [6],140 nM
same,potency estimated from few doses,RET; [7],213 nM
same,potency estimated from few doses,RET; [8],219 nM
same,potency estimated from few doses,"RET; compound concentrations:100 nM and 1000 nM (sheet 'Lestaurtinib' of Supplementary Table 1),run:Lestaurtinib_02496_R3,Plate:MR013",141 nM
same,potency estimated from few doses,RET; [9],277 nM
same,potency estimated from few doses,"RET; compound concentrations:100 nM and 1000 nM (sheet 'Lestaurtinib' of Supplementary Table 1),run:Lestaurtinib_02566_R3,Plate:MR014",244 nM
same,potency estimated from few doses,"RET; compound concentrations:100 nM and 1000 nM (sheet 'Lestaurtinib' of Supplementary Table 1),run:Lestaurtinib_02572_R3,Plate:MR015",307 nM
same,potency estimated from few doses,RET; [10],242 nM
same,potency estimated from few doses,"RET; compound concentrations:100 nM and 1000 nM (sheet 'Lestaurtinib' of Supplementary Table 1),run:Lestaurtinib_02577_R2,Plate:MR016",142 nM
same,potency estimated from few doses,"RET; compound concentrations:100 nM and 1000 nM (sheet 'Lestaurtinib' of Supplementary Table 1),run:Lestaurtinib_02577_R3,Plate:MR016",218 nM
same,potency estimated from few doses,RET; [11],142 nM
same,potency estimated from few doses,RET; [12],235 nM
same,potency estimated from few doses,"RET; compound concentrations:100 nM and 1000 nM (sheet 'Lestaurtinib' of Supplementary Table 1),run:Lestaurtinib_02601_R3,Plate:MR018",62.4 nM
same,potency estimated from few doses,"RET; compound concentrations:100 nM and 1000 nM (sheet 'Lestaurtinib' of Supplementary Table 1),run:Lestaurtinib_02606_R1,Plate:MR019",211 nM
same,potency estimated from few doses,"RET; compound concentrations:100 nM and 1000 nM (sheet 'Lestaurtinib' of Supplementary Table 1),run:Lestaurtinib_02624_R1,Plate:MR020",141 nM
same,potency estimated from few doses,"RET; compound concentrations:100 nM and 1000 nM (sheet 'Lestaurtinib' of Supplementary Table 1),run:Lestaurtinib_02624_R3,Plate:MR020",229 nM
same,potency estimated from few doses,"RET; compound concentrations:100 nM and 1000 nM (sheet 'Lestaurtinib' of Supplementary Table 1),run:Lestaurtinib_02724_R1,Plate:MR021",275 nM
same,potency estimated from few doses,"RET; compound concentrations:100 nM and 1000 nM (sheet 'Lestaurtinib' of Supplementary Table 1),run:Lestaurtinib_02724_R2,Plate:MR021",268 nM
same,potency estimated from few doses,"RET; compound concentrations:100 nM and 1000 nM (sheet 'Lestaurtinib' of Supplementary Table 1),run:Lestaurtinib_02724_R3,Plate:MR021",153 nM
same,potency estimated from few doses,"RET; compound concentrations:100 nM and 1000 nM (sheet 'Lestaurtinib' of Supplementary Table 1),run:Lestaurtinib_02741_R1,Plate:MR023",279 nM
same,potency estimated from few doses,"RET; compound concentrations:100 nM and 1000 nM (sheet 'Lestaurtinib' of Supplementary Table 1),run:Lestaurtinib_02741_R2,Plate:MR023",279 nM
same,potency estimated from few doses,"RET; compound concentrations:100 nM and 1000 nM (sheet 'Lestaurtinib' of Supplementary Table 1),run:Lestaurtinib_02741_R3,Plate:MR023",315 nM
same,potency estimated from few doses,"RET; compound concentrations:100 nM and 1000 nM (sheet 'Lestaurtinib' of Supplementary Table 1),run:Lestaurtinib_02748_R1,Plate:MR024",135 nM
same,potency estimated from few doses,"RET; compound concentrations:100 nM and 1000 nM (sheet 'Lestaurtinib' of Supplementary Table 1),run:Lestaurtinib_02748_R2,Plate:MR024",269 nM
same,potency estimated from few doses,"RET; compound concentrations:100 nM and 1000 nM (sheet 'Lestaurtinib' of Supplementary Table 1),run:Lestaurtinib_02765_R1,Plate:MR026",320 nM
same,potency estimated from few doses,"RET; compound concentrations:100 nM and 1000 nM (sheet 'Lestaurtinib' of Supplementary Table 1),run:Lestaurtinib_02765_R3,Plate:MR026",323 nM
same,potency estimated from few doses,"RET; compound concentrations:100 nM and 1000 nM (sheet 'Lestaurtinib' of Supplementary Table 1),run:Lestaurtinib_02766_R3,Plate:MR027",258 nM
same,potency estimated from few doses,"RET; compound concentrations:100 nM and 1000 nM (sheet 'Lestaurtinib' of Supplementary Table 1),run:Lestaurtinib_02768_R3,Plate:MR028",135 nM
same,potency estimated from few doses,"RET; compound concentrations:100 nM and 1000 nM (sheet 'Lestaurtinib' of Supplementary Table 1),run:Lestaurtinib_02795_R2,Plate:MR022",286 nM
same,potency estimated from few doses,"RET; compound concentrations:100 nM and 1000 nM (sheet 'Lestaurtinib' of Supplementary Table 1),run:Lestaurtinib_02795_R3,Plate:MR022",300 nM
same,potency estimated from few doses,"RET; compound concentrations:100 nM and 1000 nM (sheet 'Lestaurtinib' of Supplementary Table 1),run:Lestaurtinib_02802_R1,Plate:MR029",137 nM
same,potency estimated from few doses,"RET; compound concentrations:100 nM and 1000 nM (sheet 'Lestaurtinib' of Supplementary Table 1),run:Lestaurtinib_02802_R3,Plate:MR029",34.2 nM
same,potency estimated from few doses,"RET; compound concentrations:100 nM and 1000 nM (sheet 'Lestaurtinib' of Supplementary Table 1),run:Lestaurtinib_03252_R1,Plate:MR032",253 nM
same,potency estimated from few doses,"RET; compound concentrations:100 nM and 1000 nM (sheet 'Lestaurtinib' of Supplementary Table 1),run:Lestaurtinib_03260_R3,Plate:MR033",277 nM
same,potency estimated from few doses,"RPS6KA4; compound concentrations:100 nM and 1000 nM (sheet 'Lestaurtinib' of Supplementary Table 1),run:Lestaurtinib_02339_R2,Plate:MR001",873 nM
same,potency estimated from few doses,"RPS6KA4; compound concentrations:100 nM and 1000 nM (sheet 'Lestaurtinib' of Supplementary Table 1),run:Lestaurtinib_02339_R3,Plate:MR001",1210 nM
same,potency estimated from few doses,"RPS6KA4; compound concentrations:100 nM and 1000 nM (sheet 'Lestaurtinib' of Supplementary Table 1),run:Lestaurtinib_02364_R2,Plate:MR002",886 nM
same,potency estimated from few doses,"RPS6KA4; compound concentrations:100 nM and 1000 nM (sheet 'Lestaurtinib' of Supplementary Table 1),run:Lestaurtinib_02367_R1,Plate:MR003",1240 nM
same,potency estimated from few doses,"RPS6KA4; compound concentrations:100 nM and 1000 nM (sheet 'Lestaurtinib' of Supplementary Table 1),run:Lestaurtinib_02367_R2,Plate:MR003",1330 nM
same,potency estimated from few doses,"RPS6KA4; compound concentrations:100 nM and 1000 nM (sheet 'Lestaurtinib' of Supplementary Table 1),run:Lestaurtinib_02367_R3,Plate:MR003",989 nM
same,potency estimated from few doses,"RPS6KA4; compound concentrations:100 nM and 1000 nM (sheet 'Lestaurtinib' of Supplementary Table 1),run:Lestaurtinib_02381_R1,Plate:MR004",884 nM
same,potency estimated from few doses,"RPS6KA4; compound concentrations:100 nM and 1000 nM (sheet 'Lestaurtinib' of Supplementary Table 1),run:Lestaurtinib_02407_R1,Plate:MR005",1340 nM
same,potency estimated from few doses,"RPS6KA4; compound concentrations:100 nM and 1000 nM (sheet 'Lestaurtinib' of Supplementary Table 1),run:Lestaurtinib_02407_R2,Plate:MR005",1630 nM
same,potency estimated from few doses,"RPS6KA4; compound concentrations:100 nM and 1000 nM (sheet 'Lestaurtinib' of Supplementary Table 1),run:Lestaurtinib_02422_R1,Plate:MR006",975 nM
same,potency estimated from few doses,"RPS6KA4; compound concentrations:100 nM and 1000 nM (sheet 'Lestaurtinib' of Supplementary Table 1),run:Lestaurtinib_02437_R1,Plate:MR007",1320 nM
same,potency estimated from few doses,RPS6KA4; [1],769 nM
same,potency estimated from few doses,RPS6KA4; [2],1350 nM
same,potency estimated from few doses,RPS6KA4; [3],864 nM
same,potency estimated from few doses,RPS6KA4; [4],1240 nM
same,potency estimated from few doses,"RPS6KA4; compound concentrations:100 nM and 1000 nM (sheet 'Lestaurtinib' of Supplementary Table 1),run:Lestaurtinib_02482_R2,Plate:MR011",1340 nM
same,potency estimated from few doses,RPS6KA4; [5],924 nM
same,potency estimated from few doses,"RPS6KA4; compound concentrations:100 nM and 1000 nM (sheet 'Lestaurtinib' of Supplementary Table 1),run:Lestaurtinib_02487_R1,Plate:MR012",680 nM
same,potency estimated from few doses,RPS6KA4; [6],745 nM
same,potency estimated from few doses,RPS6KA4; [7],950 nM
same,potency estimated from few doses,RPS6KA4; [8],877 nM
same,potency estimated from few doses,"RPS6KA4; compound concentrations:100 nM and 1000 nM (sheet 'Lestaurtinib' of Supplementary Table 1),run:Lestaurtinib_02496_R2,Plate:MR013",822 nM
same,potency estimated from few doses,RPS6KA4; [9],1360 nM
same,potency estimated from few doses,"RPS6KA4; compound concentrations:100 nM and 1000 nM (sheet 'Lestaurtinib' of Supplementary Table 1),run:Lestaurtinib_02566_R2,Plate:MR014",971 nM
same,potency estimated from few doses,"RPS6KA4; compound concentrations:100 nM and 1000 nM (sheet 'Lestaurtinib' of Supplementary Table 1),run:Lestaurtinib_02572_R2,Plate:MR015",1240 nM
same,potency estimated from few doses,RPS6KA4; [10],1370 nM
same,potency estimated from few doses,RPS6KA4; [11],1210 nM
same,potency estimated from few doses,RPS6KA4; [12],1330 nM
